Screens (PubChem BioAssay)
LANA-H2A inh – blockers of LANA interaction with H2A/H2B – biochemical, FP readout, HTS, primary screen; Protein LANA1 (Human herpesvirus 8 type P (isolate GK18)), Q9QR71; cell-free LANA-H2A/H2B peptide, fluorescence polarization; inhibition, % (test concentration not listed); 320,000 compounds, 0.6% hits; in the data active = inhibition mostly above about 10%, no sharp cut-off; inactive = mostly below about 6.7%
DAGLB inhibitor – DAGLB lipase inhibitors, primary screen, biochemical, fluorescence, HTS; HEK293T DAGLB membrane lysate, EnzChek fluorogenic substrate; inhibition, % at 5.17 µM; 340,000 compounds, 0.059% hits; in the data active = inhibition above about 34%;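 note: 0% = enzyme with vehicle and 100% = wells lacking enzyme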
hiPSC survival – enhancers of single-cell hiPSC survival, primary screen, ATPlite luminescence; 100% = ROCK inhibitor wells, 0% = DMSO; survival enhancement, % at 20 µM; 360,000 compounds, 0.044% hits; in the data active = survival enhancement above about 18%;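 note: cells exposed to compounds for 16 hours before the ATP read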
HDAC3 inhib – HDAC3 deacetylase inhibitors, primary screen, biochemical, fluorescence, cell-free homogeneous. Histone deacetylase 3 (Homo sapiens), O15379. recombinant HDAC3, fluorogenic peptide/trypsin coupled. inhibition, % at 8.3 µM. 320,000 compounds, 0.15% hits; in the data active = inhibition above about 26%, passing the limit was not always enough; inconclusive = no clear call, values can overlap the other calls
DAGLB inh conf – DAGLB lipase inhibitors, retest, confirmation, biochemical, fluorescence, HEK293T membranes; 190 compounds, 73% hits; HEK293T DAGLB membrane lysate, EnzChek fluorogenic substrate; shares compounds with DAGLB inhibitor; AID 504445, 2011; inhibition, % at 5.17 µM;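 active = mean inhibition over triplicate wells above a set limit taken from the primary lipase screen, cut at about 34% in these data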;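 note: 0% = DAGLB with DMSO and 100% = wells lacking DAGLB enzyme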
* hit, by the source's call; ? = inconclusive; / = no result given. Rows were chosen to be rich in hits. Some 0.79% of all compounds tested hit in one or more screens of this group.

SMILES	LANA-H2A inh	DAGLB inhibitor	hiPSC survival	HDAC3 inhib	DAGLB inh conf
O=C(NNc1c2ccccc2nc2ccccc12)c1ccc(O)cc1O	1	39*	2	8	53*
COc1ccc(C)cc1S(=O)(=O)NC1CCCC1	2	-4	-3	-5	/
CC1=C(O)C(=O)C(c2c(C)cc(C)c(Br)c2C)=C(O)C1=O	/	43*	-2	/	33
CN(C)C(=O)C1C2NC(=S)N(c3cccc(Cl)c3)C1(C)Oc1ccc(Cl)cc12 (stereo unspecified)	8	0	0	3	/
O=C(NCCCN1CCCC1)c1ccc2c(c1)N(Cc1cccc(Cl)c1)C(=O)c1ccccc1S2=O (stereo unspecified)	0	3	0	-2	/
COc1ccc(CN(C(=O)c2cc(=O)c3cc(C)cc(C)c3o2)C2CCS(=O)(=O)C2)cc1 (stereo unspecified)	-8	-2	0	1	/
O=C(COC(=O)Cc1ccccc1F)Nc1ccc2c(c1)OCCO2	-3	-4	0	-4	/
COc1ccc(/C=N/Nc2ccc(C(F)(F)F)cc2[N+](=O)[O-])cc1O	-4	40*	-1	-2	64*
Nc1ccc2c(c1)C(=O)c1cc(Cl)c(Cl)cc1-2	/	34*	-1	/	39*
C/C(C/C(C)=C1/SC(=S)NC1=O)=C1\SC(=S)NC1=O	/	47*	1	/	35*
Cc1ccc(S(=O)(=O)/N=C2\C=C(Nc3cccc(C(=O)O)c3)C(=O)c3ccccc32)c(C)c1	6	46*	0	7	46*
N#C/C(=C\c1ccc(O)c([N+](=O)[O-])c1)c1nc2ccccc2s1	/	38*	-1	/	39*
CC(=O)c1ccc(N2CCN(c3ccc(C(F)(F)F)cn3)CC2)cc1	8	50*	2	-1	70*
CCCc1c(C(=O)N/N=C/c2c[nH]c3ccccc23)nnn1-c1nonc1N	/	2	-1	/	/
O=[N+]([O-])c1ccccc1N/N=C/c1c[nH]c2ccccc12	-7	58*	-2	6	61*
CC1=NN(c2ccccc2)C(=O)/C1=C\C=C1/N(C)c2ccccc2C1(C)C	-14	40*	0	/	61*
O=C(O)c1ccccc1NS(=O)(=O)c1ccc(NN=Cc2ccc(F)cc2)c([N+](=O)[O-])c1	-3	37*	1	15	33
CC1(C)CC(=O)C2=C(C1)N=C1c3ccccc3C(=O)C1C2c1ccc(Cl)cc1 (stereo unspecified)	-5	37*	-2	1	35*
CCN(Cc1nc(-c2ccccc2)no1)C(=O)c1ccoc1C	2	-1	1	0	/
Cc1ccc(-c2nc3ccccc3nc2-c2ccccc2)cc1	0	-12	-1	3	/
CCCCn1c2nc3ccccc3nc2c2c(=O)n(-c3ccccc3)cnc21	-4	-1	-1	-5	/
O=S(=O)(NC1CCCCCC1)c1cccc2cccnc12	182*	-2	0	2	/
CC(CCC(C)C(C)(C)C)[C@@H]1CC[C@H]2C3C[C@H](OS(O)(=S)=S)[C@H]4C[C@H](OS(O)(=S)=S)[C@@H](OS(O)(=S)=S)C[C@]4(C)[C@H]3CC[C@]12C (stereo partly specified) (tested in a mixture with another compound)	5	35*	0	5	34*
N=C1C(c2nc3ccccc3s2)=C(O)CN1NC(=O)c1ccccc1[N+](=O)[O-]	-4	37*	-3	-2	53*
N#Cc1c2nc3ccccc3nc2n2cc(NC(=O)c3ccc(F)cc3)ccc12	/	0	-2	/	/
SMILES	LANA-H2A inh	DAGLB inhibitor	hiPSC survival	HDAC3 inhib	DAGLB inh conf
CCn1c(NCc2cccs2)nc2ccccc21	-2	-9	1	-3	/
Clc1ccc(C2=CC(c3ccco3)n3ncnc3N2)cc1 (stereo unspecified)	7	-54	0	-8	/
CCCCN1C(=O)C2(OCCCO2)c2cccc(C)c21	18*	-3	0	5	/
COc1ccc(-c2nn(-c3ccccc3)cc2/C=C/C(=O)N2CCN(c3ccccn3)CC2)cc1	3	0	-1	20	/
Cn1cc(/C=C2\SC(=O)NC2=S)c2ccccc21	-1	37*	0	6	54*
CCN(CC(=O)Nc1ccc(NC(C)=O)cc1)C(=O)CCCc1nc2ccccc2c(=O)[nH]1	-5	1	0	15	/
Oc1ccc(N=Nc2ccccc2)o1	3	-1	0	3	/
COc1ccc(OCC(=O)NNC(=O)C(=O)Nc2ccccc2)cc1	-3	0	0	1	/
O=C(COC(=O)c1cc[n+]([O-])cc1)Nc1ccccc1Sc1ccccc1	140*	3	4	-3	/
Cc1cc(NC(=O)CSc2nnc(-c3ccc(Br)o3)n2Cc2ccccc2)no1	12*	2	0	5	/
Cc1ccc(-n2[nH]c(C)c(/C=N/Nc3ccc([N+](=O)[O-])cc3[N+](=O)[O-])c2=O)cc1C	4	39*	-1	14	48*
COc1ccc(C=O)cc1Oc1nc(Cl)ncc1F	-2	1	-1	-4	/
COc1cc(CNc2ncnc3c2ncn3[C@H]2CN(Cc3ccco3)C[C@@H](CO)O2)cc(OC)c1OC	/	/	0	/	/
Cc1onc(-c2ccccc2)c1C(=O)NCc1ccccc1F	0	-2	-1	-2	/
COC(=O)c1ccc(COC(=O)c2cc3ccccc3oc2=O)cc1	2	-1	1	-8	/
O=C(Oc1ccc(-c2nnco2)cc1)N1CCOCC1	-1	-4	2	-1	/
CC(NC(=O)CN1C(=O)NC2(CCCCCC2)C1=O)c1ccccc1 (stereo unspecified)	78*	4	0	-6	/
N#C/C(=C\c1ccc(O)c(O)c1)C(=O)NCCCc1ccccc1	1	40*	-1	1	17
CC1CCCCC1NC(=O)c1cc(Cl)nc2ccccc12 (stereo unspecified)	/	-2	-1	/	/
CC(=O)Nc1cccc(C2=CC(c3ccco3)n3ncnc3N2)c1 (stereo unspecified)	30*	/	/	5	/
C[C@@H]1CN([C@H](C)CO)C(=O)c2cc(NC(=O)Nc3ccc(F)cc3)ccc2O[C@H]1CN(C)C(=O)Nc1ccc(C(F)(F)F)cc1	/	-1	3	15	/
O=C(NCc1cccc(C(F)(F)F)c1)c1cc(-c2ccccc2)nn1CC1CC(c2cccnc2)=NO1 (stereo unspecified)	3	-5	1	2	/
O=C(O)c1ccccc1NS(=O)(=O)c1ccc(N/N=C/c2ccc(O)c(O)c2)c([N+](=O)[O-])c1	/	52*	-1	/	59*
CC1(C)CNC(=O)CC(C)(C)N1	43*	0	-2	0	/
